Assay results: ChEMBL document CHEMBL3988442, “University of Dundee, Small-Polar-MMV Screening Library” (2021)
About 13,000 (27%) of roughly 48,000 compounds showed an effect of 50% or more. Some of the results follow.

system: Wolbachia pipientis; test: Anti-Wolbachia Cell-Based Screen; format: functional; set-up: scale not given: in the data most compounds retested in dose-response had high values; conditions: 5 µM

Row | Compound | Percent Effect
1 | CCc1nnc(CN(C)c2cc(C)nc3c(C)c(C)nn23)o1 | 7.383%
2 | COc1ccc(N2Cc3n[nH]c(=O)n3C2=O)cc1 | -0.5114%
3 | CN1CCC/C1=N\S(=O)(=O)c1ccc(NC(=O)Cc2cccs2)cc1 | 91.75%
4 | O=C(N1CCCC1)N1CCC2(CC1)COCCN(Cc1cccnc1)C2.O=C(O)C(F)(F)F.O=C(O)C(F)(F)F | -4.319%
5 | COc1cc(Cl)ccc1C(=O)NCc1n[nH]c(C)n1 | -9.051%
6 | O=C(O)C1CCN(C[C@H]2CC[C@@H](Cc3ccc4c(c3)OCO4)O2)CC1 | 4.381%
7 | CCC(c1nc(C(C)C)nn1-c1ccncc1C)n1cccn1 (stereo not given) | -1.289%
8 | O=C(CCc1nc(Cl)n[nH]1)N[C@H]1CC[C@H]1NC1Cc2ccccc2C1 | -20.04%
9 | O=C(CCCc1ccccc1)Nc1cnc(N2CCOCC2)nc1 | -16.01%
10 | CC1C(=O)NCCN1CCOc1ccc(C#N)cc1 (stereo not given) | 92.79%
11 | CCOc1cc(CNC(=O)C(C#N)c2nc(C)cs2)ccc1OC(F)F (stereo not given) | -3.55%
12 | O=C(Nc1cnn(CC(=O)N2CCCCO2)c1)c1ccsc1 | 8.582%
13 | N#Cc1ccnc(N2CCN(Cc3cccc(F)c3)CC2)c1 | 16.74%
14 | CCc1nc(CN(C)C2CCN(CCCOc3ccccc3)C2)no1 (stereo not given) | 76.47%
15 | Cn1cccc1C(=O)N1CCC2(CCN(C(=O)c3cccnc3)C2)CC1.O=C(O)C(F)(F)F | 51.82%
16 | COc1cc(CNc2ccc(Cl)cc2)ccc1OCC(=O)O | 106%
17 | O=C(c1cccnc1)N1CCOCC2(CCN(c3ncccn3)C2)C1 (stereo not given) | 104.1%
18 | COc1cccc(C(=O)N2CCN(C(=O)CCn3ccnc3)CC2)c1 | -2.961%
19 | CCN(CC(=O)NC)S(=O)(=O)N1CCCCC1 | 6.131%
20 | CNC(=O)c1cccc(NCC(=O)Nc2cc(C)nn2C)c1C | 11.4%
21 | O=C(CN1CCNC1=O)N1CCc2nnc(-c3ccccc3)n2CC1 | -8.724%
22 | CCN(C)S(=O)(=O)N1CCCC(CO)(CC=C(C)C)C1 (stereo not given) | -20.38%
23 | Cc1ncc(CNC(=O)CCc2cccs2)c(C2CCCN2C)n1 (stereo not given) | 135.8%
24 | COc1cccc(SCC(=O)N2CCC(N3CCCC3=O)CC2)c1 | -9.437%
25 | Cn1cc(C(=O)CC2CCCN2C(=O)c2n[nH]c3ccccc23)cn1 (stereo not given) | -3.127%
26 | COc1cccc(Nc2nc(C3CCNCC3)c3sc(C)c(C)n23)c1.Cl | 130.3%
27 | O=C1NCC2(CCCN(Cc3ccccc3F)C2)Oc2ccccc21 (stereo not given) | -7.876%

Row | Compound | Percent Effect
28 | Nc1ncc(C(=O)N2CCC3(CCCO3)CC2)c(-c2ccccc2)n1 | -10.16%
29 | O=C(NCCNc1ncccn1)c1scnc1Cl | 2.928%
30 | CC(C)OC(=O)NCc1ccc(NCc2cnn(C(C)(C)C)c2)cc1 | 104.7%
31 | Cc1nc2c(c(NCC3Cc4ccccc4CN3C)n1)CCNCC2 (stereo not given) | -7.174%
32 | CN(C)CC(=O)N1CCC2(CC1)CN(Cc1cccnc1)C(=O)CO2 | 109.2%
33 | CCN1CC(C(=O)NCc2ccnc(-n3ccnc3C)c2)CC1=O (stereo not given) | 5.504%
34 | O=C(Cc1ccccc1)N1CCOC(c2nc(-c3ncccn3)no2)C1 (stereo not given) | 104.4%
35 | Cc1cc(C)n(CC2CCCCN2CC(=O)Nc2nccs2)n1 (stereo not given) | -11.15%
36 | Cc1cccc(C(C(=O)NCc2nc(-c3cccnc3)no2)N(C)C)c1 (stereo not given) | -3.627%
37 | Cc1cnn(CCCN2C(=O)CCc3ccccc32)c1 | 16.17%
38 | COCc1cc(CNC(=O)c2c(C)c(C)cc(C)c2C)n[nH]1 | -1.645%
39 | Cc1cc(C)n(CC2CCCN2C(=O)c2ccc(C(N)=O)cn2)n1 (stereo not given) | -1.212%
40 | CCC(CNC(=O)c1ccc(C(N)=O)cc1)Oc1cccc(F)c1 (stereo not given) | -8.287%
41 | CC(=O)N1CCCN(C2CCCCc3ccccc32)CC1 (stereo not given) | 16.59%
42 | CCN1CCCC1Cn1ccc2c(OC)c(OC)ccc2c1=O (stereo not given) | -2.049%
43 | Cc1cc(C)nc(N2CC=C[C@H]2C(=O)NCc2ccc3c(c2)OCO3)n1 | 114.7%
44 | CC(=O)Nc1ccc(CN2CCCC(c3cc4ncccc4[nH]3)C2)cc1 (stereo not given) | 130.8%
45 | COC[C@@]12CCC[C@@H]1CN(C(=O)Cc1ccccn1)C2.O=C(O)C(F)(F)F | 87.04%
46 | CN(C(=O)COCc1ccccc1)C1CCN(CC2CCOC2)CC1 (stereo not given) | -14.42%
47 | CCc1nc(N2CCN(Cc3ncccc3C)CC2)c2cnn(C)c2n1 | 1.339%
48 | COc1ccc2[nH]cc(-c3ccnc(N4CCC(C)CC4)n3)c2c1 | 108.4%
49 | Cn1cc(-c2ncnc3c2CCN(C(=O)c2cnccn2)CC3)cn1 | 113%
50 | CCN(CC)S(=O)(=O)c1csc(C(=O)N2CCC(C(N)=O)CC2)c1 | 5.806%
51 | CNC(=O)C1Cn2ccnc2C2(CCN(C(=O)NC3CCCC3)CC2)O1 (stereo not given) | 96.32%
52 | O=C1CCC2(CCCN(C(=O)Cc3ccccc3)C2)N1 (stereo not given) | -74.63%
53 | CCN1CC[C@@]2(C(=O)N3CCOCC3)CCN(C(=O)CC(C)C)CC[C@@H]12.O=C(O)C(F)(F)F | -11.51%
54 | CSc1ncccc1C(=O)N1C[C@H]2CC[C@@H]1CN(CC(=O)N(C)C)C2 | -12.01%

Row | Compound | Percent Effect
55 | Cc1cncc(C(=O)N2C[C@@H]3CN(S(C)(=O)=O)CCO[C@@H]3C2)c1.O=C(O)C(F)(F)F | 122.6%
56 | C[C@@H]1CN(C2CCN(Cc3cnc(-c4cccs4)nc3)CC2)C[C@H](C)O1 | -8.003%
57 | Cc1cccnc1CN1CC[C@H](Oc2cccc(F)c2)[C@@](C)(O)C1 | 112.2%
58 | COc1c(C)cnc(CN(C)C(=O)c2ccccn2)c1C | 13.08%
59 | COCCN1CC2(CCCN(C(=O)NCCc3cccs3)C2)CCC1=O (stereo not given) | 2.041%
60 | COCCn1ccc(=O)c(OCC(=O)Nc2ccccc2)c1C | 9.271%
61 | CCn1c(CN(C)C)nnc1C1CCN(Cc2cccc(OC)c2)CC1 | 12.38%
62 | COc1cc(F)c(CN2CCN(CC(C)C)C(=O)C2C)cc1OC (stereo not given) | 4.949%
63 | Cc1nnn2c1COC(CNCc1ccncc1)C2 (stereo not given) | -6.146%
64 | Cc1cn2c(CN(C)C(=O)c3cccnc3O)c(C)nc2s1 | 1.222%
65 | COc1ccc(-c2ccnc3nc(N4CCCCC4)[nH]c(=O)c23)cc1 | 107.2%
66 | Cc1ccc(N2Cc3cnn(Cc4ccc(F)cc4)c3C2)nn1 | 30.55%
67 | CC(C)c1noc(C(C)N2CCN(Cc3ccco3)CC2)n1 (stereo not given) | -4.875%
68 | COc1nn(C)c2c1CCCN(S(=O)(=O)c1cccc(F)c1)C2 | -2.811%
69 | CC(C)C(C(=O)N1CCC(N(C)c2cccnn2)CC1)n1cncn1 (stereo not given) | 6.546%
70 | CCC(NC1Cc2ccccc2C1)c1ccc(S(C)(=O)=O)cc1 (stereo not given) | 106.7%
71 | Cc1cnc(N2CCC(c3ccncc3)CC2)nc1-c1ccnn1C | -32.29%
72 | Cc1nc2cc(=O)[nH]n2c(C)c1CC(=O)Nc1cnn(C(C)(C)C)c1 | -8.028%
73 | CN(C)C(=O)Cc1ccc(NC(=O)NC2CCCCC2)cc1 | 10.45%
74 | O=C1CC(NCc2cccc(O)c2)CN1CCc1cccc(Cl)c1 (stereo not given) | 126.2%
75 | CC(C)c1cc(NC2CCN(C(=O)N3CCCC3)CC2)ncn1 | -23.56%
76 | Cc1cc(NC(=O)N2CCN(C)CC2C)n(Cc2ccccc2)n1 (stereo not given) | -3.69%
77 | COc1ccc(C(=O)N2CCC(c3nccn3C(C)C)CC2)cc1OC | -4.969%
78 | CNC(=O)CCc1cccc(OC2CCCC2)c1 | 6.693%
79 | Cc1noc(C(C)N2CCN(c3ccc(C#N)cn3)CC2)n1 (stereo not given) | 146.7%
80 | COc1cccc(OC)c1-c1ccnc2cc(CC(=O)NC(C)C)nn12 | 87.37%
81 | O=C(O)C(c1ccc2[nH]ccc2c1)N1CCOCC1 (stereo not given) | 14%

Row | Compound | Percent Effect
82 | Cn1ccc2cc(CC3COCCN(C(=O)c4ccccn4)C3)ccc21 (stereo not given) | 118.8%
83 | CCCC(C)C(=O)Nc1ccc(OC)nc1N1CCN(C(C)=O)CC1 (stereo not given) | -14.17%
84 | Cc1noc(CCCNC(=O)C2CSCN2C(=O)C(C)(C)C)n1 (stereo not given) | -2.864%
85 | Cc1noc(C)c1CN1C(=O)[C@H]2CC[C@@H]1CN(Cc1ccc(Cl)cc1)C2 | -8.21%
86 | CCCC(=O)NCC(=O)NC(c1ccc(Cl)cc1)C(F)(F)F (stereo not given) | -4.192%
87 | O=C(O)CCc1nc2nccc(-c3ccc(F)cc3)n2n1 | 119.2%
88 | COc1ncccc1C1CC(=O)NCc2nc3sccn3c21 (stereo not given) | -19.07%
89 | Cn1cccc1CN1CCC2(CCCN(C(=O)c3cccnc3)C2)CC1.O=C(O)C(F)(F)F.O=C(O)C(F)(F)F | 3.692%
90 | O=C(O)C(F)(F)F.O=C(O)C(F)(F)F.O=C(c1ccncc1F)N1Cc2nc(CN3CCCCC3)oc2C1 | -18.26%
91 | O=C(NCc1ccco1)N1CCC(n2cc(-c3ccccn3)nn2)CC1 | 27.21%
92 | CNc1nc2c(s1)C(=O)CN(C(=O)[C@@H](N)Cc1cccc(OC)c1)C2 | 113.9%
93 | CC(C)N(Cc1ccccc1)C(=O)NCCNC(=O)c1cccnc1 | -12.62%
94 | CC(C)(C)c1nnc(CN2CCCC2c2noc(C3CC3)n2)o1 (stereo not given) | 9.354%
95 | Cn1cnc2c1CCN(Cc1csc(-c3ccsc3)n1)C2 | 1.661%
96 | CC(=O)N1CCOC(Cc2cccc(C(F)(F)F)c2)C1 (stereo not given) | -10.28%
97 | CC(C)CNC(=O)Nc1cccc(CN2CCOC2=O)c1 | -15.82%
98 | COCCN1CCN(c2nc(O)cc(Cc3ccccc3F)n2)CC1 | 126.9%
99 | CSC1(CNC(=O)N(C)Cc2ccc(C)s2)CCOCC1 | -11.34%
100 | O=C(O)[C@@H]1CN(Cc2nc3ncccn3n2)C[C@H]1c1cccc(F)c1 | 4.961%
101 | CCN(CC)S(=O)(=O)N1CCCC(c2nccn2Cc2cccnc2)C1 (stereo not given) | -1.362%
102 | Cc1nc(C)n(CC2CCCCN2CC(=O)Nc2cccnc2)n1 (stereo not given) | -1.265%
103 | O=c1c2cnc(N3CCCC3)nc2ccn1-c1cccc(C(F)(F)F)c1 | 0.9271%
104 | Cc1nc(O)cc(CCNC(=O)C2CC(=O)N(CC(C)C)C2)n1 (stereo not given) | -0.9354%
105 | CN(C)C(C)(C)CNCc1cn(C)nc1-c1cccnc1.Cl | 8.677%
